Shown are actives, neighbours in structure and some others; about 17% of the full set was active somewhere.
TGFb SMAD3 inh: qHTS for Inhibitors of TGF-b | HepG2 CAGA-GFP TGF-b/SMAD3 reporter, GFP fluorescence, 18 h; TGF-beta stimulated, 500 pg/mL final | Potency, µM (highest dose often 46.1 µM), without a hit: at the highest dose activity, negative = inhibition, usual class: inhibitors | 1.2% of 410,000 active; further: on the % scale 0 is the no-effect control and ±100 the full control effect; nearly all actives have a fitted effect of over 65% in size
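HEPG2 CAGA-GFP, 1000 cells/well; 2 h settle, 37 C; cpd via pin tool; TGF-b 500 pg/mL final; 18 h, 37 C; GFP imaging ex488/em500-530; %Activity normalised to -TGF-b and +DMSO controls; CRC fit, curve class.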
HepG2 viability: qHTS for Inhibitors of TGF-b: Cytotox Counterscreen. HepG2 CAGA-GFP viability, ATP luminescence, 18 h. Potency, µM (top dose mostly 46.1 µM), without a hit: at the highest dose activity change, negative = cytotoxicity, hits mostly cytotoxic. 0.76% of 410,000 active
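HepG2 CAGA-GFP cells (1000/well, DMEM with 1% FBS) received compound, then TGF-beta at 500 pg/mL final, and were incubated 18 hours at 37 degrees C. Viability was read by CellTiter-Glo luminescence. Media-only wells were set as complete cell-killing and DMSO as no toxicity.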
S2 tox: Viability Counterscreen for Primary qHTS for Inhibitors of ATXN expression; 0.49% of 400,000 active; Potency, µM (doses to about 56.7 µM), usual class: cytotoxic; S2 cells (HEK-293 line with an ATXN2-luciferase reporter) viability, CellTiter-Fluor protease fluorescence, 24 h; AID 651635, 2014; further: nearly all actives have a fitted effect of over 40% in size
ATXN2 expr inh: Primary qHTS for Inhibitors of ATXN expression; HEK-293 ATXN2-luciferase reporter, luminescence, 24 h; Potency, µM (series often up to 57 µM), without a hit: top-dose activity change, negative = inhibition, actives largely listed as inhibitors; 0.72% of 360,000 active; AID 1745845, 2022; further: on the % scale 0 is the no-effect control and ±100 the full control effect; nearly all actives have a fitted effect of over 55% in size
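qHTS (up to 57 uM final) was run with 24 h compound exposure of reporter cells at 37 °C. Each well was multiplexed: SteadyGlo luminescence measured ATXN2-luciferase expression after a fluorogenic Gly-Phe-AFC viability readout (25 uM final).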
DT40 TDP1 no CPT: qHTS for Inhibitors of human tyrosyl-DNA phosphodiesterase 1 (TDP1): qHTS in cells in absence of CPT; 15% of 420,000 active; DT40 Tdp1-/- hTDP1 cells, no CPT, ATP luminescence, 48 h; Potency, µM (doses to about 46.2 µM), inactives show at the highest dose activity change, negative = growth inhibition, actives largely listed as inhibitors; further: on the % scale 0 is the no-effect control and ±100 the full control effect; nearly all actives have a fitted effect of over 55% in size
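No-CPT arm: Tdp1-/-;hTDP1 DT40 cells (400/well) plus compounds, incubated ≥48 hr at 37 °C. Readout CellTiter-Glo luminescence.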
TDP1 cell CPT: qHTS for Inhibitors of human tyrosyl-DNA phosphodiesterase 1 (TDP1): qHTS in cells in presence of CPT; 12% of 420,000 active; chicken DT40 Tdp1-/-;hTDP1 cells + 20 nM CPT, ATP luminescence, 48 h; Potency, µM (highest dose often 46.2 µM), for the others: top-dose activity change, negative = growth inhibition, hits mostly inhibitors; further: on the % scale 0 is the no-effect control and ±100 the full control effect; nearly all actives have a fitted effect of over 55% in size
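Cell growth measured by CellTiter-Glo luminescence after a minimum 48 h, 37 C compound exposure with 20 nM CPT in Tdp1-knockout DT40 cells stably expressing hTDP1, seeded 400/well; qHTS titration format.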
The depositor's hits bear a star; i = inactive; ? = inconclusive; · = not tested or not shown; [ ] = remark or other dose. The call rests on the fitted dose curve; in most records, active means well fitted curve in the direction sought with a large enough effect; inconclusive means small, poorly fitted or top-dose-only effect, or another doubt; inactive means no such curve, though single readings can be large; an effect the other way counts as inactive or inconclusive. Potency means the concentration at half of the fitted maximal effect.

SMILES | TGFb SMAD3 inh | HepG2 viability | S2 tox | ATXN2 expr inh | DT40 TDP1 no CPT | TDP1 cell CPT
CCc1cccc(C)c1NC(=O)C1CCN(S(=O)(=O)Cc2ccccc2)CC1 | 0% | 1% | ? | -7% | 1% | 5%
OC(c1cccc(F)c1)c1ncc(-c2ccc(C(F)(F)F)cc2)[nH]1 (stereo not given) | 2% | -32% | ? | 17% | 16µM* | ?
Cc1ccc(Cn2c(=N)c(C(=O)NCc3ccco3)cc3c(=O)n4ccccc4nc32)cc1 | -2% | -14% | i | -15% | 11µM* | 11µM*
O=C(Nc1ccc(N2CCN(C(=O)c3ccccc3)CC2)cc1)c1ccc(Br)o1 | ? | 6% | i | 2% | ? | 16µM*
Cc1[nH]c2ccccc2c1C(=O)/C=C\c1ccccc1Cl | -13% | -3% | ? | 30% | ? | 21µM*
O=C(NCc1ccco1)c1cc(-c2ccncc2)nc2ccccc12 | 16% | -20% | i | -6% | -12% | -13%
COc1ccc(CNC(=O)c2ccc3c(c2)nc2n3CCC(C)C2)c(OC)c1 (stereo not given) | -7% | -18% | · | · | ? | 2%
CC1CCC2(CC1)NC(=O)N(CC(=O)N1CCN(C(=O)c3ccco3)CC1)C2=O (stereo not given) | 12% | 7% | i | 10% | 3% | 3%
O=C(CCl)NCCN1C(=O)S/C(=C\c2cccnc2)C1=O | -4% | -28% | ? | -7% | ? | ?
Cc1nnc(SCC(=O)Nc2cc(-c3cc(C)c(C)cc3C)nn2-c2ccccc2)s1 | ? | -9% | ? | · | 12µM* | 21µM*
COc1ccc(OCCCCn2c(-c3ccc(Cl)cc3)nc3ccccc3c2=O)cc1 | -2% | -13% | i | 1% | ? | -27%
COc1ccccc1CNCc1ccc(C)cc1 | 0% | 0% | i | -17% | 0% | ?
Cc1ccc(S(=O)(=O)c2nnn(-c3ccc(F)c(Cl)c3)c2N)cc1 | ? | -34% | i | -11% | ? | ?
O=C(Nc1ccc(OCc2ccccc2)cc1)Nc1nnc([C@@H]2C[C@H](O)[C@@H](CO)O2)s1 | 10% | 8% | i | 5% | -19% | ?
O=C(Nc1ccc(OC(F)(F)F)cc1)NC1COc2ccccc2C1 (stereo not given) | -18% | -8% | · | · | -23% | -23%
CCc1ccc2nc(SCC(=O)Nc3nnc(C)s3)c(C)cc2c1 | 39% | -6% | i | -21% | ? | 9.2µM*
O=C(c1ccco1)N1CCN(c2c([N+](=O)[O-])nn(-c3cccc(Cl)c3)[n+]2[O-])CC1 | ? | -21% | ? | · | ? | 16µM*
CCCN(CCC)C(=O)CC(c1ccc(F)cc1)c1ccco1 (stereo not given) | -13% | -25% | i | -26% | 21µM* | ?
COc1cccc(CNC(=O)c2c(OC)cc(=O)n3c2CCN(C(=O)c2ccc(C)cc2C)CC3)c1 | · | · | i | · | -12% | -1%[9.04 µM]
COc1ccc(-n2nc3c(N4CCC(C(=O)NCc5ccccc5C)CC4)nnc(C)c3c2C)cc1 | ? | -5% | i | -5% | 7.3µM* | 18µM*

Screening results (PubChem BioAssay)
